Screens: PubChem, National Center for Advancing Translational Sciences (NCATS)
S2 tox – Viability Counterscreen for Primary qHTS for Inhibitors of ATXN expression. S2 cells (HEK-293 line with an ATXN2-luciferase reporter) viability, CellTiter-Fluor protease fluorescence, 24 h. Potency, µM (doses to about 56.7 µM), usual class: cytotoxic. 400,000 tested, 0.49% active. AID 651635, 2014; also: nearly all actives have a fitted effect of over 40% in size
TGFb SMAD3 inh – qHTS for Inhibitors of TGF-b. HepG2 CAGA-GFP TGF-b/SMAD3 reporter, GFP fluorescence, 18 h; TGF-beta stimulated, 500 pg/mL final. Potency, µM (doses to about 46.1 µM), without a hit: top-dose activity, negative = inhibition, actives largely listed as inhibitors. 410,000 tested, 1.2% active; also: % is scaled to controls: 0 for no effect and ±100 for the full control effect; nearly all actives have a fitted effect of over 65% in size
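TGF-beta reporter screen: HEPG2 CAGA-GFP, 1% FBS, 500 pg/mL TGF-beta final, 18 h; per-cell GFP summed per well; curves fitted and categorized by class.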
HepG2 tox – qHTS for Inhibitors of TGF-b: Cytotox Counterscreen; 410,000 tested, 0.76% active; Potency, µM (doses to about 46.1 µM), for inactives: top-dose activity change, negative = cytotoxicity, most hits filed as cytotoxic; HepG2 CAGA-GFP viability, ATP luminescence, 18 h; AID 588856, 2011
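HepG2 CAGA-GFP cells (1000/well, DMEM with 1% FBS) received compound, then TGF-beta at 500 pg/mL final, and were incubated 18 hours at 37 degrees C. Viability was read by CellTiter-Glo luminescence. Media-only wells were set as complete cell-killing and DMSO as no toxicity.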
KB-V1 MDR tox – qHTS assay for MDR1-selective chemotherapeutics: Primary screen using the drug-selected MDR subline cells KB-V1; KB-V1 MDR cells viability, CellTiter-Glo, 72 h; Potency, µM (series often up to 46.1 µM), usual class: cytotoxic; 400,000 tested, 3.4% active; AID 1347076, 2019; also: % is scaled to controls: 0 for no effect and ±100 for the full control effect; nearly all actives have a fitted effect of over 60% in size
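qHTS viability screen in drug-selected KB-V1 MDR cells: 72 h compound treatment at 37 degrees C, ATP luminescence end point.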
ATXN2 expr inh – Primary qHTS for Inhibitors of ATXN expression. HEK-293 ATXN2-luciferase reporter, luminescence, 24 h. Potency, µM (highest dose often 57 µM), for inactives: top-dose activity change, negative = inhibition, hits mostly inhibitors. 360,000 tested, 0.72% active; also: % is scaled to controls: 0 for no effect and ±100 for the full control effect; nearly all actives have a fitted effect of over 55% in size
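qHTS (up to 57 uM final) was run with 24 h compound exposure of reporter cells at 37 °C. Each well was multiplexed: SteadyGlo luminescence measured ATXN2-luciferase expression after a fluorogenic Gly-Phe-AFC viability readout (25 uM final).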
KB-3-1 tox – qHTS assay for MDR1-selective chemotherapeutics: Primary screen using the parental adenocarcinoma cell KB-3-1 | 400,000 tested, 1.4% active | AID 1347075, 2019 | Potency, µM (top dose mostly 46.1 µM), usual class: cytotoxic | KB-3-1 viability, CellTiter-Glo ATP luminescence, 72 h; also: % is scaled to controls: 0 for no effect and ±100 for the full control effect; nearly all actives have a fitted effect of over 60% in size
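Parental KB-3-1 adenocarcinoma cells in phenol-red-free DMEM with 10% FBS were pin-treated with compounds at several concentrations, incubated 72 h at 37 °C, and viability read by CellTiter-Glo luminescence; concentration-effect curves were fitted after normalization.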
Starred values were filed as active, the others as inactive; i = inactive; u = inconclusive; x = not tested or not shown; ! = not confirmed by another sample; [ ] = another dose, or the depositor's remark. Only some compounds are listed: those with a hit (about 5.9% of all), similar ones and a draw of the others. Calls follow the shape of the dose curve; as a rule, active = well fitted curve in the direction sought with a large enough effect; inconclusive = small, poorly fitted or top-dose-only effect, or another doubt; inactive = no such curve, though single readings can be large; an effect the other way counts as inactive or inconclusive. Potency is read from the fitted curve at half-maximal effect.

SMILES | S2 tox | TGFb SMAD3 inh | HepG2 tox | KB-V1 MDR tox | ATXN2 expr inh | KB-3-1 tox
Cc1ccc(C)c(N2CCN(C(=O)CS(=O)(=O)c3cccc4nsnc34)CC2)c1 | i | -18.5% | -8.4% | i | -10.4% | i
Cc1cccc(C)c1NC(=O)C(c1cc2ccccc2o1)N1CCC(c2ccccc2)CC1 (stereo not given) | x | x | x | 20.6µM* | x | u
COc1ccc(/C=C/C(=O)c2c(C)cc(C)[nH]c2=O)c2ccccc12 | u | 17.8µM* | 12.6µM* | i | u | u
CCn1c(SCC(=O)N2CCCCCC2)nc2ccccc2c1=O | i | -18.7% | -3.2% | 9.2µM* | -26.6% | i
COc1ccccc1NC(=O)N1CCN(c2ccnc3cc(Cl)ccc23)CC1 | i | 0.0% | -37.6% | i | -35.5% | i
CCc1ccc2oc(-c3cccc(NC(=O)c4ccc(-c5cccc([N+](=O)[O-])c5)o4)c3)nc2c1 | u | 5.7% | -2.8% | i | 59.7% | i
CCOc1ccc(NC(=O)CN2CCN(c3ccccc3C)CC2)cc1S(=O)(=O)N1CCCC1 | i | 0.0% | -17.1% | 4.11µM* | -11.2% | i
c1ccc(CCn2c(C3CC3)nc3ccccc32)cc1 | i | 0.6% | -1.3% | 20.6µM* | -2.4% | i
Nc1ccc(C(=O)N/N=C2\CCCc3c2[nH]c2ccccc32)cc1 | i | -4.5% | -24.6% | i | 12.5% | u
COCC(C)NC(=O)CCS(=O)(=O)c1nc(-c2ccc(OC)cc2)cc(C(F)(F)F)n1 (stereo not given) | u | 11.2µM* | -109.6% | i | u | i
Cc1c(CNCc2ccc(Cl)cc2)c(C(=O)O)c(C)n1Cc1ccc(F)cc1 | i | -3.7% | -23.7% | i | -3.4% | i
C=CCn1c2ccccc2c2nnc(SCC(=O)NC(C(=O)OC)C(C)C)nc21 (stereo not given) | i | 5.9% | 3.8% | 8.2µM* | 1.3% | i
Cc1cc2oc(C(=O)Nc3ccc(S(=O)(=O)Nc4ncccn4)cc3)cc(=O)c2cc1C | i | 10.1% | -15.1% | i | 4.9% | i
Cc1ccc(C)c(OCCn2c(C3CC(=O)N(Cc4ccc(F)cc4)C3)nc3ccccc32)c1 (stereo not given) | x | 12.6µM* | -103.6% | u | u | i
O=C(Nc1ccc(S(=O)(=O)NC2=NCCCCC2)cc1)c1ccc(Cl)c([N+](=O)[O-])c1 | i | -26.9% | -15.0% | i | -14.4% | i
C[C@]12CC[C@H](O)CC1=CC[C@@H]1[C@H]2CC[C@]2(C)C(c3cccnc3)=CC[C@H]12 | x | x | x | x | -6.8%[25.6 µM] | x
Cc1ccccc1Nc1nc(N)nc(COC(=O)c2cccn2C)n1 | i | -6.3% | -1.7% | i | 45.5% | i
Cc1cc(C(=O)N2CCN(c3cccc(Cl)c3)CC2)n(-c2ccccc2)n1 | x | x | x | x | -14.5% | x
Cc1ccc(C(=O)NCC(c2ccco2)N2CCCCC2)s1 (stereo not given) | i | -4.1% | -1.6% | i | x | i
CC(C)(C)c1ccc(C2CC2C(=O)N/N=C\c2ccc[nH]2)cc1 (stereo not given) | u | u | -16.6% | u | u | 14.6µM*
O=S(=O)(Nc1c(Br)cc(Br)c2cccnc12)C1CC1 | x | -0.5% | -26.1% | x | x | x
Cn1nc(C(C)(C)C)cc1C(=O)N1CCCCC1c1cc(C(=O)NCc2ccccc2)no1 (stereo not given) | i | -22.5% | 2.7% | 9.2µM* | -13.9% | u
CC1CCCN(CCCOc2ccc(Br)cc2Cl)C1 (stereo not given) | i | 2.3% | 0.8% | u | -6.4% | i
COC(=O)c1ccc2c(=O)n(CC3CCCO3)c(SCC(=O)Nc3ccccc3OC)nc2c1 (stereo not given) | u | 8.7% | 3.3% | 3.26µM* | 29.6% | i
Cc1ccc(O)c(-c2cc3ccccc3[nH]2)c1 | i | 15.8µM* | -63.9% | i | 51.0% | i
SMILES | S2 tox | TGFb SMAD3 inh | HepG2 tox | KB-V1 MDR tox | ATXN2 expr inh | KB-3-1 tox
CC(C)OC(=O)CSc1nc(N)c(C#N)c(-c2cccs2)c1C#N | i | -20.1% | -30.2% | 20.6µM* | -20.7% | i
COc1cccc(C(=O)NCCS(=O)(=O)N(C)C2CCCCC2)c1 | u | -2.9% | 1.4% | 11.6µM* | 9.6% | i
CCc1ccccc1Nc1nc(N)nc(COC(=O)c2cccn2C)n1 | i | 4.9% | -33.1% | 14.6µM* | 49.2% | i
Cc1cccc(C)c1-n1ncc(C(=O)N2CCN(c3ncccn3)CC2)c1C1CCN(C(=O)OC(C)(C)C)CC1 | i | 15.8% | 2.8% | i | 12.3% | i
COc1ccccc1C1CN(Cc2c(C)nn(C)c2Cl)Cc2ccccc2O1 (stereo not given) | i | x | x | x | x | x
Cc1ccc(CNC(=O)c2ccc(CSCc3c(F)cccc3Cl)o2)cc1 | i | 15.8µM* | -25.9% | i | 15.1% | i
COc1ccc(N2CCN(c3oc(-c4ccc(COc5cccc(C)c5)o4)nc3C#N)CC2)cc1 | i | -16.6% | -6.0% | i | -11.1% | i
C=C(C)C1CCC2(C(=O)O)CCC3(C)C(CCC4C5(C)C(C=O)C(O)C(C)(C)C5CCC43C)C12 (stereo not given) | u | 12.6µM* | -27.3% | i | u | i
O=C(NCC(c1ccco1)N1CCCCC1)c1ccc([N+](=O)[O-])s1 (stereo not given) | i | 15.8µM* | -62.7% | u | u | u
COc1cc(C2CC(c3cccs3)=NN2C(=O)CCl)ccc1OC(F)F (stereo not given) | x | 6.31µM* | 6.31µM* | 14.6µM* | u | u
CC1=C(C(=O)N(C)C)CC(CC(=O)NCc2cccc3ccccc23)C(=O)N1Cc1ccc(C(C)(C)C)cc1 (stereo not given) | u | u | -29.3% | i | u | i
COc1ccc(OC)c2[nH]c(=O)c(CCNC(=O)C3CCCCC3)cc12 | i | -9.0% | 4.6% | 9.2µM* | -17.3% | i
CCOc1cc(/C=N\NC(=O)c2ccc(NC(=O)CC)cc2)ccc1OC(=O)c1ccccc1 | u | 0.0% | -2.1% | u | 20µM* | u
COc1ccc(-c2cc(C(F)(F)F)nc(S(C)(=O)=O)n2)cc1 | 17.8µM* | 3.55µM* | -100.6% | u | u | u
O=C(CN1C(=O)COc2ccc(S(=O)(=O)NC3CCCC3)cc21)Nc1ccc(Cl)cc1F | i | u | 15.8µM* | i | -1.9% | i
